# Data from PubChem BioAssay (NCATS).
# Values joined by “and” are separate entries in the source; they are usually repeats but may differ in a detail not shown here. Equal values may be shown once. Results filed as inconclusive are left out. Active and inactive are the calls of the source. Calls come from the whole dose curve; as a rule, active = well fitted cell-killing curve with a large enough effect; inconclusive = small, poorly fitted or top-dose-only effect, or effect the other way; inactive = no such curve, though single readings can be large or run the other way.
# Assay: Viability qHTS for spleen associated tyrosine kinase inhibitor (SYKi) naive MV4-11 cells (AID 1963823); note: nearly all actives have a fitted effect of over 40% in size
# Settings: MV4-11 AML viability, CellTiter-Glo luminescence, 72 h; series mostly up to 45 µM
# Summary of the method: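 SYKi-naive MV4-11 AML cells, 500 per well, were exposed to library compounds for 72 hr at 37 C, 5% CO2. Viability was then read by CellTiter-Glo luminescence after 10 min at room temperature.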
# Potency is the fitted concentration of half-maximal effect.
row,Compound,Potency
1,O=C(NCCCNc1nc(Nc2cccc(CN3CCOCC3)c2)ncc1C1CC1)C1CCC1,0.132 µM (active)
2,CCCCC/C(C=O)=C\c1ccccc1,inactive
3,CCN1CCN(Cc2ccc(Nc3ncc(F)c(-c4cc(F)c5nc(C)n(C(C)C)c5c4)n3)nc2)CC1,146 nM (active) and 148 nM (active)
4,Oc1cccc(-c2c3nc(c(-c4cccc(O)c4)c4ccc([nH]4)c(-c4cccc(O)c4)c4nc(c(-c5cccc(O)c5)c5ccc2[nH]5)CC4)C=C3)c1,16.8 µM (active)
5,O=C(/C=C/C#Cc1cccc(NS(=O)(=O)c2ccccc2)c1)NO,0.407 µM (active)
6,Nc1ccc(C(=O)O)c(O)c1,inactive
7,CCNC1(C(N)=O)CCN(c2ncnc3c2nc(-c2ccccc2Cl)n3-c2ccc(Cl)cc2)CC1,7.42 µM (active)
8,CC(C)n1nc(-c2cc3cc(O)ccc3[nH]2)c2c(N)ncnc21,0.116 µM (active)
9,CCOC(=O)c1ccnc(CNCC(=O)N(CC)CCN(C)C)c1,inactive
10,CN=C(NC#N)NCCSCc1csc(N=C(N)N)n1,inactive
11,CO/N=C(/C(=O)N[C@@H]1C(=O)N2C(C(=O)[O-])=C(C[n+]3ccn4ncccc43)CS[C@H]12)c1nsc(N)n1,inactive
12,C[C@H](NC(=O)c1c(N)nn2cccnc12)c1cc2cccc(C#Cc3cnn(C)c3)c2c(=O)n1-c1ccccc1,7.23 µM (active)
13,O=c1sn(-c2cccc3ccccc23)c(=O)n1Cc1ccccc1,14.6 µM (active)
14,O=C(Nc1ccc(OC(F)(F)Cl)cc1)c1cnc(N2CC[C@@H](O)C2)c(-c2ccn[nH]2)c1,5.9 µM (active)
